Assay results as given in article PMC7862700, “An all-to-all approach to the identification of sequence-specific readers for epigenetic DNA modifications on cytosine”.

Columns and labels:
Experiment in all cases: DAPPL (digital affinity profiling via proximity ligation, sequencing); 10 mM Tris-HCl pH 7.5, 50 mM NaCl, 1 mM DTT, 4% glycerol, room temperature, 30 min; GST-TFs on glutathione beads, 16-mer random dsDNA library, 0.1% formaldehyde crosslink after washing; high values mean tight binding
Settings in all cases: protein: recombinant; tags: N-terminal GST; dsDNA, one strand shown
ERF = biological target: T1, ERF (Homo sapiens, UniProt P50548 1-548)
T1 sequence: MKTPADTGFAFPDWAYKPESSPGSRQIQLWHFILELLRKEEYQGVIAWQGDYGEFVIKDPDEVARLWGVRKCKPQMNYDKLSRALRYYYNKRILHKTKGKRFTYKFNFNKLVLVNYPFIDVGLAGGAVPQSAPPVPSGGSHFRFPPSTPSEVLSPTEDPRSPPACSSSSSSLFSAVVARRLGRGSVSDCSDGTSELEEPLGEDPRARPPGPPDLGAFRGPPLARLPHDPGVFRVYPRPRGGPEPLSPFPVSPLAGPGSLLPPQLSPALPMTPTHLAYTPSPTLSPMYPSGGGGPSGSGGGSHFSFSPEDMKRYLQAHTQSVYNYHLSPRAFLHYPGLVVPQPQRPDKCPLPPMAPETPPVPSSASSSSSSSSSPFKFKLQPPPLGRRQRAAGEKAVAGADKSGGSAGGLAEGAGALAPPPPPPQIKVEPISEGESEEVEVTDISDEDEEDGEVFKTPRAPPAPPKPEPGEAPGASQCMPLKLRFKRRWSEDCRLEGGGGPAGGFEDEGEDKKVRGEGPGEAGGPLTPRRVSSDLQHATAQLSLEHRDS
Method in brief: (§1)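 Beads coated with glutathione captured GST-fused human transcription factors that had been expressed in yeast, and the factors were then given DNA barcodes and pooled with a tag-only sample. The pools were incubated with 200 nmole of a random double-stranded 16-mer DNA library in Tris/NaCl/DTT/glycerol buffer for 30 min at room temperature, washed, crosslinked with 0.1% formaldehyde and proximity-ligated with BsaI/T4 ligase at 37 °C for 1 h. PCR amplification and Illumina NextSeq500 sequencing came last. Binding signal is each hexamer's read frequency for a factor divided by its frequency for the tag-only sample.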

ETV3L = biological target: T2, ETV3L (Homo sapiens, UniProt Q6ZN32 1-361)
T2 sequence: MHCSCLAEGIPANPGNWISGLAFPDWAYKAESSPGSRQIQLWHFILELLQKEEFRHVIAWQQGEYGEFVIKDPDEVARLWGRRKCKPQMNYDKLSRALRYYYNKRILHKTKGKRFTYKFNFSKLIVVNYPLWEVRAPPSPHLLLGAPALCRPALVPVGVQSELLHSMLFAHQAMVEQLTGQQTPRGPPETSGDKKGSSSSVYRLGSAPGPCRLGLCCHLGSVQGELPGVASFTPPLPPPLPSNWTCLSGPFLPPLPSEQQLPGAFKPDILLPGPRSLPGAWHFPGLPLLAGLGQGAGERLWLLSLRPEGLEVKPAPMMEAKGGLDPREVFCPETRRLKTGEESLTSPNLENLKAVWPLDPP
Method in brief: as §1

ETS2 = biological target: T3, ETS2 (Homo sapiens, UniProt P15036 1-469)
T3 sequence: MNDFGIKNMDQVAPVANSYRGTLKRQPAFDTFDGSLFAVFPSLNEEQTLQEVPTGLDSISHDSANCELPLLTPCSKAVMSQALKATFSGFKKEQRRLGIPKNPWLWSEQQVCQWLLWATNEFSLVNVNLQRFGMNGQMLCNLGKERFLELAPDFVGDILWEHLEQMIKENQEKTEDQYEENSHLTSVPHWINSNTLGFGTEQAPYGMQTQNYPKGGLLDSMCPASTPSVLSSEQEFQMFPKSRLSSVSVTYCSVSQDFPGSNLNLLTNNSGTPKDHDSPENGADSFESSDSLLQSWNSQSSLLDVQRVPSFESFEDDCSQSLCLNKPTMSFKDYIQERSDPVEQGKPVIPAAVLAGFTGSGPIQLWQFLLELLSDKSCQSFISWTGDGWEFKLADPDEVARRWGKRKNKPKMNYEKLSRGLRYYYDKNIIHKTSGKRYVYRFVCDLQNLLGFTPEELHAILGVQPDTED
Method in brief: as §1

SPDEF = biological target: T4, SPDEF (Homo sapiens, UniProt O95238 1-335)
T4 sequence: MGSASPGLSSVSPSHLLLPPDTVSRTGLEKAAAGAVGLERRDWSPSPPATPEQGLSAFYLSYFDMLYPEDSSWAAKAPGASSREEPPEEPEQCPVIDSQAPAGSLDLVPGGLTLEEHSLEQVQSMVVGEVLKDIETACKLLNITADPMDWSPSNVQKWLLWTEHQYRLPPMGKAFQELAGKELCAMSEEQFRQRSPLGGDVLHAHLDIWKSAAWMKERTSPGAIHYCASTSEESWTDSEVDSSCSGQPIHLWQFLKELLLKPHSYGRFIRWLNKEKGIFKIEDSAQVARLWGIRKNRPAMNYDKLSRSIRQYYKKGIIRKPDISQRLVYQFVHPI
Method in brief: as §1

ETV7 = biological target: T5, ETV7 (Homo sapiens, UniProt Q9Y603 1-341)
T5 sequence: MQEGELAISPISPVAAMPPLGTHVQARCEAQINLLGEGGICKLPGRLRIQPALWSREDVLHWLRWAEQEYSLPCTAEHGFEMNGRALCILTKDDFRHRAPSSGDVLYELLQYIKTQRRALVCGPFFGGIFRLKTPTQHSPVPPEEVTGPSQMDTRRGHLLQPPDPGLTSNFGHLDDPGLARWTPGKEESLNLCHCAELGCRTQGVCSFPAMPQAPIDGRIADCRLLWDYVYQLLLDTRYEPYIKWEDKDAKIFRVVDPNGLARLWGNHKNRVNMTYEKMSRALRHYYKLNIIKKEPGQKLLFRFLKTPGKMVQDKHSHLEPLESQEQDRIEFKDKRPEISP
Method in brief: as §1

ELF5 = biological target: T6, ELF5 (Homo sapiens, UniProt Q9UKW6-2 1-255)
T6 sequence: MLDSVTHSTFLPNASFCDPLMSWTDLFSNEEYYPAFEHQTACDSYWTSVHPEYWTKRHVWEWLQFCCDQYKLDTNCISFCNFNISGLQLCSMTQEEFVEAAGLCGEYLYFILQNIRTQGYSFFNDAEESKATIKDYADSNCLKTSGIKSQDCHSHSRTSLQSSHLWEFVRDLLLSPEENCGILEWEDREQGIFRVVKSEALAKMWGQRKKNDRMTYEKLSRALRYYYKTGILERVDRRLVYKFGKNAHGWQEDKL
Method in brief: as §1

ETV3 = biological target: T7, ETV3 (Homo sapiens, UniProt P41162-2 1-143)
T7 sequence: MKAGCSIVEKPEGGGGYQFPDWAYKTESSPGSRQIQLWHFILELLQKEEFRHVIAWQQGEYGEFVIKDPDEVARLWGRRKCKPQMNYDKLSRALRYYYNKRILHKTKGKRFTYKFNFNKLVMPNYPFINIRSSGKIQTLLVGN
Method in brief: as §1

ETV6 = ETV6 (Homo sapiens, UniProt P41212 1-452)
ETV6, sequence (P41212 whole entry): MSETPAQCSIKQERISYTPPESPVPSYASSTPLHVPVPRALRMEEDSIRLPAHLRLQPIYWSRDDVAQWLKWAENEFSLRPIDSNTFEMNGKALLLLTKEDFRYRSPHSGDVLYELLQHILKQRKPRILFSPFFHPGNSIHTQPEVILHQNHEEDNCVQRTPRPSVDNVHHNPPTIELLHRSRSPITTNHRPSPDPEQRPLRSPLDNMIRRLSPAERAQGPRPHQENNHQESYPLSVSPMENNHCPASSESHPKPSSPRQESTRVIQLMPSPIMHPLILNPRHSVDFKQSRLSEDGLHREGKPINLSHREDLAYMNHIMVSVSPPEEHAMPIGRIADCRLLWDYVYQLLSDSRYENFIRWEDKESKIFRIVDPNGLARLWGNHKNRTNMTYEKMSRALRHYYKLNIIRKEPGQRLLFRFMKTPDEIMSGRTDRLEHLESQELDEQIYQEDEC
Method in brief: as §1

Sequence | binding signal (ERF) | binding signal (ETV3L) | binding signal (ETS2) | binding signal (SPDEF) | binding signal (ETV7) | binding signal (ELF5) | binding signal (ETV3) | binding signal (ETV6)
TATCTC | 1.3 fold enrichment (6-mer frequency, TF over GST control) | 1.3 fold enrichment (6-mer frequency, TF over GST control) | 1.27 fold enrichment (6-mer frequency, TF over GST control) | 1.22 fold enrichment (6-mer frequency, TF over GST control) | 1.21 fold enrichment (6-mer frequency, TF over GST control) | 1.23 fold enrichment (6-mer frequency, TF over GST control) | 1.13 fold enrichment (6-mer frequency, TF over GST control) | 1.21 fold enrichment (6-mer frequency, TF over GST control)
TACCCG | 1.41 fold enrichment (6-mer frequency, TF over GST control) | 1.56 fold enrichment (6-mer frequency, TF over GST control) | 1.42 fold enrichment (6-mer frequency, TF over GST control) | 1.59 fold enrichment (6-mer frequency, TF over GST control) | 1.43 fold enrichment (6-mer frequency, TF over GST control) | 1.5 fold enrichment (6-mer frequency, TF over GST control) | 1.47 fold enrichment (6-mer frequency, TF over GST control) | 1.5 fold enrichment (6-mer frequency, TF over GST control)
AGATTC | 1.05 fold enrichment (6-mer frequency, TF over GST control) | 1.23 fold enrichment (6-mer frequency, TF over GST control) | 1.08 fold enrichment (6-mer frequency, TF over GST control) | 1.17 fold enrichment (6-mer frequency, TF over GST control) | 1.18 fold enrichment (6-mer frequency, TF over GST control) | 1.09 fold enrichment (6-mer frequency, TF over GST control) | 1.15 fold enrichment (6-mer frequency, TF over GST control) | 1.22 fold enrichment (6-mer frequency, TF over GST control)
CCGTCT | 1.28 fold enrichment (6-mer frequency, TF over GST control) | 1.4 fold enrichment (6-mer frequency, TF over GST control) | 1.29 fold enrichment (6-mer frequency, TF over GST control) | 1.42 fold enrichment (6-mer frequency, TF over GST control) | 1.26 fold enrichment (6-mer frequency, TF over GST control) | 1.39 fold enrichment (6-mer frequency, TF over GST control) | 1.36 fold enrichment (6-mer frequency, TF over GST control) | 1.39 fold enrichment (6-mer frequency, TF over GST control)
AATTGA | 1.24 fold enrichment (6-mer frequency, TF over GST control) | 1.13 fold enrichment (6-mer frequency, TF over GST control) | 1.26 fold enrichment (6-mer frequency, TF over GST control) | 1.15 fold enrichment (6-mer frequency, TF over GST control) | 1.28 fold enrichment (6-mer frequency, TF over GST control) | 1.21 fold enrichment (6-mer frequency, TF over GST control) | 1.17 fold enrichment (6-mer frequency, TF over GST control) | 1.19 fold enrichment (6-mer frequency, TF over GST control)
CCCATA | 1.19 fold enrichment (6-mer frequency, TF over GST control) | 1.34 fold enrichment (6-mer frequency, TF over GST control) | 1.29 fold enrichment (6-mer frequency, TF over GST control) | 1.19 fold enrichment (6-mer frequency, TF over GST control) | 1.19 fold enrichment (6-mer frequency, TF over GST control) | 1.25 fold enrichment (6-mer frequency, TF over GST control) | 1.21 fold enrichment (6-mer frequency, TF over GST control) | 1.31 fold enrichment (6-mer frequency, TF over GST control)
CAATTC | 1.26 fold enrichment (6-mer frequency, TF over GST control) | 1.27 fold enrichment (6-mer frequency, TF over GST control) | 1.24 fold enrichment (6-mer frequency, TF over GST control) | 1.33 fold enrichment (6-mer frequency, TF over GST control) | 1.24 fold enrichment (6-mer frequency, TF over GST control) | 1.25 fold enrichment (6-mer frequency, TF over GST control) | 1.31 fold enrichment (6-mer frequency, TF over GST control) | 1.16 fold enrichment (6-mer frequency, TF over GST control)
